Activity calls are given as the source filed them.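 How the source made its calls: active means GFP response above 150% of the DMSO control; inconclusive means Under 70 cell events counted for a yeast strain; inactive means the rest.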
Assay: yeast TOR pathway CIT2-GFP reporter retest – flow cytometry, third cherry pick, single plex, confirmation (AID 504340);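 further: median GFP fluorescence over all cells with no mother versus daughter split; sample signal as a ratio to the plate DMSO mean so 100% equals DMSO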
Conditions: S. cerevisiae CIT2-GFP strain, 3 h, at 10 µM, stronger effect = higher value

Structure (SMILES) | GFP response vs DMSO
O=C(Nc1ccccc1)ON=C1c2ccccc2-c2ccccc21 | 112% (inactive)
COc1cccc(N/C(C)=C/C(=O)c2ccc(Br)cc2)c1 | 104% (inactive)
O=C(N/N=C/c1ccccc1F)c1cccc2ccccc12 | 104% (inactive)
C/C(=N\NC(=O)c1ccccc1)c1ccccc1F | 104% (inactive)
O=C(Nc1ccccc1)O/N=C1/CCCc2occc21 | 103% (inactive)
Cn1cccc1C(=O)Nc1nc(-c2ccccn2)cs1 | 106% (inactive)
O=C1c2ccccc2C(=O)c2c1cccc2N(CCO)CCO | 92.8% (inactive)
COc1cccc(OCc2cc(C(=O)N3CCN(C)C(c4ccccc4)C3)no2)c1 (centres undefined) | 97.7% (inactive)
Oc1ccc(F)c2cccnc12 | 101% (inactive)
Cc1cccc(Nc2cc(=O)[nH]c(=O)[nH]2)c1 | 94.5% (inactive)
Oc1ccc(Cl)c2cccnc12 | 103% (inactive)
CCC(C)Nc1nc(N)c([N+](=O)[O-])c(Nc2ccccc2OC)n1 (centres undefined) | 114% (inactive)
CC(=O)Nn1cnc2c(c1=O)C1(CCCCC1)Cc1ccccc1-2 | 112% (inactive)
Nc1[nH]c(=O)nc(Nc2ccccc2)c1N=O | 92.8% (inactive)
CCCOCc1ccc(O)c2ncccc12 | 104% (inactive)
Cn1c(=O)c2c(n3cnnc13)-c1ccccc1CC21CCCC1 | 106% (inactive)
Nc1ncnc(Nc2cc(Cl)cc(Cl)c2)c1[N+](=O)[O-] | 97.7% (inactive)
Cn1c(NCCCO)nc2c(c1=O)C1(CCCCC1)Cc1ccccc1-2 | 117% (inactive)
Cc1ccc(NC(=O)O/N=C2\CCCCC2c2ccc([N+](=O)[O-])cc2[N+](=O)[O-])cc1 (centres undefined) | 106% (inactive)

— PubChem BioAssay AID504340 (NMMLSC, 2011)
